Assay results: PubChem BioAssay AID1851 (National Center for Advancing Translational Sciences (NCATS), 2009)
The campaign covered roughly 16,000 compounds. About 2,600 (16%) were called active. Roughly 20% stayed inconclusive and do not appear here. Calls come from the whole dose curve; as a rule, active = well fitted curve in the direction sought with a large enough effect; inconclusive = small, poorly fitted or top-dose-only effect, or effect the other way; inactive = no such curve, though single readings can be large or run the other way. The list is a sample of the results. The source holds several records for some structures; these can differ, active in one and inactive in another.

Biological target: Cytochrome P450 2D6 (Homo sapiens) (UniProt P10635)
Experiment: Cytochrome panel assay with activity outcomes
Conditions: recombinant CYP, pro-luciferin dealkylation, luminescence, p450-cyp2d6; series mostly up to 57.1 µM; activity, negative = inhibition: at the top concentration
% is set by controls: 0 for no effect and ±100 for the full control effect.

Chain of Cytochrome P450 2D6 (Homo sapiens) (P10635 whole entry, looked up): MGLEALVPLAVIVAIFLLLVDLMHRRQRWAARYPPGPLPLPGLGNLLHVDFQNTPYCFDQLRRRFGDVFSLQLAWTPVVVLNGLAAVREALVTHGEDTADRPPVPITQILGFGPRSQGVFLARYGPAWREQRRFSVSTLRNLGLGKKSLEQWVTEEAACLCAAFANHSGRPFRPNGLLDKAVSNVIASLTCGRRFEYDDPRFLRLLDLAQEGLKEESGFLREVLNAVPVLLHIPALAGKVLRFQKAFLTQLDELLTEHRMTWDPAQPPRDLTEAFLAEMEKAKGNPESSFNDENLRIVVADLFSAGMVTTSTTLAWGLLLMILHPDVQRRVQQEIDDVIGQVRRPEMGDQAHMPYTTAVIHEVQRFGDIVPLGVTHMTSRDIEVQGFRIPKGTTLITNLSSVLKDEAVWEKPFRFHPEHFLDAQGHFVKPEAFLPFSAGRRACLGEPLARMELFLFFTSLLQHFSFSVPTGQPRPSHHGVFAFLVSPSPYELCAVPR

Structure (SMILES) | activity, negative = inhibition | AC50
COc1ccccc1CNc1ncnc2ccc(-c3ccc4c(c3)OCO4)cc12 |  | 0.794 µM (active)
Oc1c(Cl)cc(C(c2cc(Cl)c(O)c(Cl)c2)C(c2cc(Cl)c(O)c(Cl)c2)c2cc(Cl)c(O)c(Cl)c2)cc1Cl | -3.64% [at 11.4 µM] (inactive) | 
C=CC[C@H](N)C(=O)O | 1.56% (inactive) | 
COCCn1c(=O)cnc2cnc(Oc3cccc(Cl)c3)nc21 | -1.14% (inactive) | 
CO[C@@H]1COC(=O)[C@H]2CCCN2C(=O)[C@@H](C)COC(=O)C/C=C\[C@H]1C | -1.92% [at 11.4 µM] (inactive) | 
CC(C)OP(=O)(OC(C)C)C(NC(=O)c1ccc(Br)cc1)c1ccccc1 (stereo not drawn) | 3.63% (inactive) | 
O=[N+]([O-])c1ccc(/C=N/Nc2cc(Cl)nc(-c3ccccc3)n2)cc1 | 1.15% (inactive) | 
CN(C)CCCNc1ncnc2nc[nH]c12 | 1.66% [at 11.4 µM] (inactive) | 
Nc1ncnc2nc(N3CCN(CCO)CC3)[nH]c12 | 6.88% [at 11.4 µM] (inactive) | 
O=C(c1csnn1)N1CCC2(CC1)CN(Cc1cc(C(F)(F)F)cc(C(F)(F)F)c1)C2 |  | 12.6 µM (active)
COc1ccc(-n2c(=O)c(C)nc3cnc(Oc4ccccc4)nc32)cc1 | -18.4% (inactive) | 
CC1(C)CC(=O)C(C(C#Cc2ccccc2)C2=C(O)CC(C)(C)CC2=O)=C(O)C1 | -10.5% (inactive) | 
Cc1ccc(S(=O)(=O)ON=C2CCN(S(=O)(=O)c3ccccc3)CC2)cc1 | -26.8% (inactive) | 
Cc1cc2c(cc1C)NC1=C(N2)O[C@H](c2c[nH]c3ccc(COc4ccccc4)cc23)C1=O | -9.09% [at 11.4 µM] (inactive) | 
Cc1cnn(-c2ccc3nnc(-c4ccc(Cl)cc4)n3n2)c1 | -4.72% (inactive) | 
CCCC(=O)N1CCN(c2ccc(NC(=O)c3ccc(OCC)c([N+](=O)[O-])c3)cc2)CC1 | 23.3% (inactive) | 
c1ccc2c(-c3c[nH]c4ccccc34)c3ccccc3nc2c1 |  | 10 µM (active)
COc1ccccc1CNc1nc(-c2ccc(N(C)C)cc2)nc2ccccc12 |  | 10 µM (active)
COc1ccc(-c2nnc3n2N=C(C)CS3)cc1 | 14.1% (inactive) | 
CCN(CC)S(=O)(=O)N1CCC(C(=O)NC2CCCC2)CC1 | -1.15% (inactive) | 
COc1cccc(-c2nc(CS(=O)(=O)CC(=O)NCCCOC(C)C)c(C)o2)c1 | -7.29% (inactive) | 

Structure (SMILES) | activity, negative = inhibition | AC50
Cc1ccc(OCC(=O)NNC(=O)c2cc3ccccc3o2)cc1 | 3.8% (inactive) | 
Cc1ccccc1-c1cc(C(=O)n2cccn2)c2cc(Cl)ccc2n1 | -13.5% (inactive) | 
Cc1ccc(CNCC(O)(c2ccc(F)cc2)c2ccc(F)cc2)cc1 |  | 1 µM (active)
CCn1c(=N)c(S(=O)(=O)c2ccc(F)cc2)cc2c(=O)n3ccccc3nc21 |  | 0.794 µM (active)
CN(C)CCCN=c1c2ccccc2n(C)c2[nH]c(=O)n(C)c(=O)c12 | 13.4% [at 11.4 µM] (inactive) | 
CC(=O)N1CCC2(CC1)CCN(C(=O)Nc1cccc(F)c1)CC2 |  | 3.16 µM (active)
CCN(CC)CC#CCC(C)(c1ccccc1)c1ccccc1 |  | 0.891 µM (active)
CCCCNc1ccc(C(=O)OCCOCCOCCOCCOCCOCCOCCOCCOCCOC)cc1 | -0.114% [at 25.6 µM] (inactive) | 
COc1ccc2c(c1)CCCC21NC(=O)N(CC(N)=O)C1=O (stereo not drawn) | 11.4% (inactive) | 
CS(=O)(=O)Nc1cccc(-c2nccc(-n3ccnc3)n2)c1 |  | 12.6 µM (active)
Cc1ccc2cc3cc(C(=O)N4CCCCC4C)oc3nc2c1 (stereo not drawn) | -7.91% (inactive) | 
CC1=C(C(=O)Nc2cccnc2)C(c2cccnc2)n2nc(-c3cccs3)nc2N1 (stereo not drawn) | 11.8% (inactive) | 
Cc1cc(CC(=O)O)n(C)c1C(=O)c1ccc(Cl)cc1 | -4.31% [at 25.6 µM] (inactive) | 
CC1CCN(C(=S)c2ccc(O)cc2)CC1 |  | inactive
CC(C)(C)c1nc(SCC(=O)Nc2ccc3c(c2)OCCO3)c2ccccc2n1 | -16.2% (inactive) | 
Cc1ccc(S(=O)(=O)Oc2cc(S(=O)(=O)O)cc3cc(S(=O)(=O)O)cc(N)c23)cc1 | 8.03% [at 11.4 µM] (inactive) | 
COc1ccc(/C=N/NC(=S)NC2CCS(=O)(=O)C2)cc1OC (stereo not drawn) | -4.59% (inactive) | 
Cc1nc(SCC(=O)c2ccc(Cl)s2)c2oc3ccccc3c2n1 | 15.2% (inactive) | 
COc1cccc(Nc2ncc3nc(-c4ccc(F)cc4)c(=O)n(CCC#N)c3n2)c1 | -3.04% (inactive) | 
CN(C)Cc1ccccc1-c1ccc2ncnc(NCc3ccccc3)c2c1 |  | 7.94 µM (active)
O=C(Nc1ccccc1)/C(=C\c1ccc2c(c1)OCO2)NC(=O)c1ccco1 |  | 15.8 µM (active)

Structure (SMILES) | activity, negative = inhibition | AC50
COc1ccc2[nH]cc(CCNc3ncnc4ccc(-c5ccccc5C#N)cc34)c2c1 |  | 7.94 µM (active)
CN(CCc1ccccn1)Cc1ccc(Cl)cc1Cl |  | 0.355 µM (active)
COC(=O)[C@@]1(Cc2ccc(OC)cc2)[C@@H]2[C@@H](CC(=O)[C@H]2CC(=O)C(=O)N2CCCC2)CN1C(=O)c1ccccc1 | -5.43% (inactive) | 
O=C(COc1cccc2ccccc12)NNC(=O)c1cccs1 | -20.2% (inactive) | 
CCN1CCN(c2nc(-c3ccccn3)nc3ccccc23)CC1 | -25.3% (inactive) | 
COc1ccc(-n2c(=O)c(C)nc3cnc(N4CCNCC4)nc32)cc1 | -4.6% (inactive) | 
COC(=O)c1cc2c(ccn2-c2ccc(F)cc2)n1CC(C)C | 13.8% (inactive) | 
Cc1ccccc1C(=O)N1CCN(c2ccc([N+](=O)[O-])c(NCc3ccco3)c2)CC1 | -21.7% (inactive) | 
CNc1ncc(C(=O)c2ccccc2)s1 | -7.9% (inactive) | 
Cc1ccc(OCCNC(=O)c2cncc(Br)c2)cc1C | -19.2% (inactive) | 
CCOC(=O)c1c(NC(=O)Nc2ccccc2)sc(C)c1C | -25.9% (inactive) | 
COCC(=O)N1CCC2(CCCN(c3ccncc3)C2)CC1 | -15.3% (inactive) | 
CCOCC(=O)Nc1cc(C(=O)Nc2ccccc2)ccc1Cl | -22.9% (inactive) | 
COC(=O)C(NNc1ccccc1)(NC(=O)c1ccccc1F)C(F)(F)F (stereo not drawn) | -16.1% (inactive) | 
CCOC(=O)N1CCN(S(=O)(=O)c2ccc3[nH]cc(C(=O)O)c(=O)c3c2)CC1 | 1.73% (inactive) | 
N#Cc1ccc(C(=O)Nc2ccc(N3CCN(C(=O)c4ccco4)CC3)cc2)c(F)c1 | -13.1% (inactive) | 
Cc1cccc(N(C)S(=O)(=O)c2ccc3[nH]c(=O)c(=O)[nH]c3c2)c1 | -6.04% (inactive) | 
COc1cccc(OC)c1OCCNC[C@@H]1COc2ccccc2O1 |  | 251 nM (active) and inactive
CCNC(=S)N1CC(C)OC(C)C1 (stereo not drawn) | -0.0504% (inactive) | 
N#Cc1cccc(-c2nc(Nc3ccncc3)c3ccccc3n2)c1 | -7.94% (inactive) | 
N[C@H](C(=O)O)c1ccc(C(=O)O)c(O)c1 | 6.68% (inactive) | 
